Molecules are shown by their SMILES. Where “and” joins values, the source holds several entries; their conditions need not be identical. Identical values can stand only once. About 83,000 compounds went through this panel and 20% of them were active in at least one assay; those are over-represented in the sample as a whole.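 Cells were grown in 96-well plates and exposed to the test compound at a single concentration for 48 hours; results are reported as percent growth, with values below 10 considered active.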 Calls of active or inactive are those of the source.

For the first test, the system named is HT29 colon. Nature of the test: NCI-60 one-dose screen, 48 h (100 = growth as untreated, 0 = no growth, -100 = all killed). The note with it: 10 µM. The procedure:
Growth inhibition of the HT29 human tumor cell line is measured as a screen for anti-cancer activity. Cells are grown in 96 well plates and exposed to the test compound for 48 hours. Compounds are tested at a single concentration, which is 10^-5 M for most compounds. The reported endpoint is percent growth (GI% or GIPRCNT), where numbers from 0 - 100% represent growth inhibition, and numbers from -100% - 0 represent cell death. For example, a value of 40 represents 60% growth inhibition. A value of 0 means no net growth occurred over the course of the experiment. A value of -40 indicates 40% of cells at the beginning of the experiment died by the end of the experiment. A value of -100 means all cells are dead at the end of the experiment.
NCI-60 Human Tumor Cell Lines Screen was performed using the standard one-dose NCI protocol, which is described in more detail at https://dtp.cancer.gov/discovery_development/nci-60/default.htm.
Compounds with GIPRCNT values below 10 were considered active. Activity score was based on GIPRCNT using the following formula: […]
Score is 0 for GIPRCNT values of 100 or above, 50 for GIPRCNT values of 0, and 100 for GIPRCNT values of -100.
On to `O=C(Nc1cccc(Br)c1)Oc1cccc2cccnc12`, for which the growth is 92.1% (inactive).
Regarding `CN(C)C(=O)c1ccc(SC(=S)NCc2ccccc2)cc1`, the growth is 107% (inactive).
As to `O=C(O)c1c(Cl)c(Cl)c(Cl)c(Cl)c1-c1c2cc(I)c(=O)c(I)c-2oc2c(I)c(O)c(I)cc12`, the growth is 105% (inactive) and 104% (inactive) and 95.2% (inactive).

Staying with this test, now noted: 10 µM unless noted.
`N[C@H](C(=O)O)[C@@H]1CC(Cl)=NO1`: the growth is 17.3% [20 µM] (inactive).
Regarding `CC(=Nc1ccc(N(C)C)cc1)c1ccccc1`, the growth is 35.2% (inactive).
On the same count and under the same terms, next, `O=C1C=CC(=O)N1C1c2ccccc2-c2ccccc21`: 92.9% (inactive); `N#CSCc1ccc(Cl)c(CSC#N)c1`: 6.14% (active).
Regarding `O=C1c2cccnc2-c2nccc3c2c1nc1cc(Br)ccc13`, the growth is -35% (active) and -75.9% (active).
Turning to `Cc1c2ccccc2c(C)c2c1ccc1ccccc12`, the growth is 92.9% (inactive).
Still for that read-out and setting: next, `CC1OC2CC(=O)OC2C2=C1C(=O)c1c(O)cccc1C2=O` (stereo not given): -51.8% (active); `CNc1ccc(N)cc1`: 107% (inactive).
The same measure, in the same setting: under `COC(=O)c1nc(=S)[nH]c(C(=O)OC)c1C(=O)c1ccc2ccccc2c1` stands 112% (inactive); under `CCC(c1cccc(O)c1)C(CC)c1cccc(O)c1` (stereo not given), 42% (inactive).
The same measure, in the same setting: under `CCCCCCCCCCCCCCCC[N+](C)(CCO)Cc1cnc[nH]1` (stereo not given) stands -58.8% (active).
In the case of `CN(C)c1ccc(/C=N/N=C(\C#N)[S][Sn]([Cl])([c]2ccccc2)[c]2ccccc2)cc1`, the growth is 19.2% (inactive).
Same read-out and setting: next, `O=C(Nc1ccccc1)c1cc(Cl)ccc1O`: 89% (inactive).
For `Nc1nc(N)c2nc(CNc3ccc(C(=O)NC(CCC(=O)O)C(=O)O)cc3)cnc2n1` (stereo not given), the growth was 32.5% (inactive) and 18.5% (inactive).
With `COC(=O)c1nc(=S)[nH]c(C(=O)OC)c1C(=O)c1ccccn1`, the growth was 34.5% (inactive).
Same read-out and setting: under `COC(=O)Nc1nc2ccc(C(=O)c3ccccc3)cc2[nH]1` stands 4% (active) and 5.13% (active) and 2.8% (active).
Turning to `O=C(/C=C/C=C/c1ccccc1)c1ccco1`, the growth was 85.4% (inactive).
On to `C=CCOc1ccc(N=NC(C#N)C#N)cc1`, for which the growth was 72.7% (inactive).
As to `CCCCCCCCCCCCCCCCCCOP(=O)([O-])OC1CC[N+](C)(C)CC1`, the growth was 2.35% (active) and -29.9% (active).
As to `CCCCCCC(C)c1ccccc1O` (stereo not given) (tested in a mixture with another compound), the growth was 113% (inactive).
For the compound `NC(N)=N/N=C/c1ccc([N+](=O)[O-])o1`, the growth is 33.2% (inactive).
Still for that read-out and setting: under `Cc1ccc(N=C=C(c2ccccc2)c2ccccc2)cc1` stands 97.6% (inactive).
On the same count and under the same terms, next, `CCC(=O)Sc1ccccc1C(=O)Nc1ccc(Cl)cc1`: 17% (inactive); `COc1ccc2nc3cc(Cl)ccc3c(NCCNc3c4ccc(Cl)cc4nc4ccc(OC)cc34)c2c1`: -65.7% (active); `O=[N+]([O-])c1ccc2c(N=Nc3ccc4ccccc4c3O)c(O)cc(S(=O)(=O)O)c2c1`: 104% (inactive).
Same read-out and setting: under `CCN1/C(=C\c2cc[n+](CC)c3ccccc23)C=Cc2ccccc21` stands 8.56% (active).
Take `O=C(/C=C\c1cc(Br)ccc1O)/C=C/c1cc(Br)ccc1O`: the growth was -54.2% (active).
For `COc1cc(/C=C/C(C)=O)ccc1O`, the growth was 109% (inactive) and 125% (inactive).
On the same count and under the same terms, under `CCN(CC)CCOc1ccc(-c2nc3cc(Cl)ccc3s2)cc1` stands -100% (active); under `Oc1c(Cl)c2ccccc2c2ccccc12`, 103% (inactive).
The same measure, in the same setting: under `CCOC(=O)/C=C/c1ccc([N+](=O)[O-])o1` stands 36.7% (inactive); under `CC1(C)CC([P+](c2ccccc2)(c2ccccc2)c2ccccc2)=NN1`, 24.9% (inactive).
Turning to `CC(=O)C(=Cc1ccc(C=C(C(C)=O)C(C)=O)cc1)C(C)=O`, the growth is -60.5% (active).
Same read-out and setting: under `Cc1ccnc(NC(c2ccccc2)c2ccc3cccnc3c2O)c1` (stereo not given) stands 43.1% (inactive).

The test is the same for the next values; noted with them: 100 µM.
Turning to `O=C(Nc1cccc(Br)c1)Oc1cccc2cccnc12`, the growth is 57.8% (inactive).
Same read-out and setting: under `CN(C)C(=O)c1ccc(SC(=S)NCc2ccccc2)cc1` stands -62% (active).
Consider `O=C(O)c1c(Cl)c(Cl)c(Cl)c(Cl)c1-c1c2cc(I)c(=O)c(I)c-2oc2c(I)c(O)c(I)cc12`, for which the growth was 39.2% (inactive).
